Source: PubChem BioAssay (DiRusso Lab, Biochemistry Department, University of Nebraska)
This is one part of a sample in which hits are shown more often than they occur.
Algae TAG accum – inducers of triacylglycerol accumulation in Chlamydomonas reinhardtii algae; Chlamydomonas reinhardtii TAG, Nile Red fluorescence, 72 h; calls only at 10 µM (by protocol); hit rate 0.84% among 44,000; call rule not given here;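 note: hits raise Nile Red signal meaning more stored TAG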
* hit, by the source's call; i = inactive; + = active, no number.

SMILES	Algae TAG accum
Cc1ccc(CN(CC(=O)NCc2cccnc2)S(=O)(=O)c2ccc(C)cc2)cc1	i
CC(=O)N(C1=C(N(C)C)C(=O)c2ccccc2C1=O)c1ccc(Cl)c(Cl)c1	+
Cc1ccc(OCCCCN2CCCC2)cc1C	+
Clc1cc(Br)ccc1OCCCCN1CCCC1	i
CN(C1CCCCC1)S(=O)(=O)c1ccc(Cl)c(Cl)c1	i
COc1ccc(CN2CCN(C)CC2)cc1OCc1ccccc1	i
O=C(c1ccc(Cl)cc1[N+](=O)[O-])N1CCN(Cc2ccc3c(c2)OCO3)CC1	i
COc1cccc(NC(=O)Nc2ccccc2C)c1	i
O=C(NCCN1CCN(C(=O)c2cccc([N+](=O)[O-])c2)CC1)C(=O)Nc1ccccc1	i
O=C(Nc1cccc(Cl)c1)c1ccc(N2CCOCC2)c([N+](=O)[O-])c1	i
CC1CCCC(N2CCN(Cc3ccccc3)CC2)C1 (configuration not stated)	+
COc1cc(C2NC(=O)NC(C)=C2C(=O)Nc2ccc(Cl)cc2)cc(OC)c1OC (configuration not stated)	i
C=CCn1c(SCC(=O)O)nnc1-c1ccc(OC)cc1	i
COc1cc([N+](=O)[O-])ccc1NC(=O)c1ccc(C)c(C)c1	i
O=C(CN1CCCCC1)Nc1ncc(Cc2ccc(F)cc2)s1	+
Cc1ccc(OCCCCN2CCCCC2)cc1	i
Cc1cc(C)c(S(=O)(=O)N2CCN(c3ccccc3)CC2)cc1Br	i
COc1ccccc1N1CCN(C2CCN(Cc3ccc(Br)cc3)CC2)CC1	i
COc1ccc(C(=O)NCCN2CCOCC2)cc1[N+](=O)[O-]	+
Clc1ccc(OCCn2ccnc2)c(Cl)c1	i
O=[N+]([O-])c1ccc(N2CCOCC2)cc1NCc1cccnc1	i
CCN1C(=O)CC(N2CCN(c3ccc(Cl)cc3)CC2)C1=O (configuration not stated)	i
NC(=O)CN(CC(N)=O)S(=O)(=O)c1ccc([N+](=O)[O-])cc1	i
COc1ccccc1N1CCN(C2CCN(Cc3ccc4c(c3)OCO4)CC2)CC1	i
OC(COc1ccc(Cl)cc1Cl)CN1CCN(Cc2ccccc2)CC1 (configuration not stated)	+
SMILES	Algae TAG accum
Cc1cc(C=O)c(C)n1-c1cccnc1	i
COc1ccc(OCCCN2CCCC(C)C2)cc1 (configuration not stated)	+
Cc1ccccc1C(=O)Nc1ccccc1C(=O)NCc1ccccc1	i
O=C(Nc1ccccc1F)c1c(F)c(F)c(F)c(F)c1F	i
O=C(Cc1ccccc1)Nc1ccncc1	i
C=CCn1c(SCC(=O)c2ccc(Br)cc2)nc2ccccc2c1=O	i
CCOc1ccc(C(=O)Nc2cccc(C)c2C)cc1Br	i
Cc1ccc([N+](=O)[O-])cc1NC(=O)C(C)(C)Oc1ccc(Cl)cc1	i
CC(C)c1ccc(C(=O)N2CCN(c3ccc([N+](=O)[O-])cc3)CC2)cc1	i
C1=CC2CC1CC2CN1CCOCC1 (configuration not stated)	i
COc1ccc(CN(C)C2CCN(C)CC2)c(OC)c1OC	i
CC1(C)CC(=O)C2=C(C1)Nc1[nH]c(=O)[nH]c(=O)c1C2c1ccc(O)cc1 (configuration not stated)	i
COc1cccc(N(C(C)=O)C2=C(NC3CCCCC3)C(=O)c3ccccc3C2=O)c1	i
COc1ccc(S(=O)(=O)Nc2ccccc2C(=O)NC(C)C)cc1Br	i
Cc1ccc(C(=O)NC(C)C2CC3CCC2C3)s1 (configuration not stated)	+
COc1cc(C)c(C)cc1S(=O)(=O)NCCN1CCOCC1	i
Cc1cc(C=O)c(C)n1-c1ccc(Br)cc1F	+
CC(=O)c1ccc(NC(=O)c2cc(I)ccc2Cl)cc1	i
COc1cc(NS(=O)(=O)c2ccccc2)ccc1NS(=O)(=O)c1ccccc1	i
COc1ccccc1CN1CCC(C(=O)N(CCN(C)C)Cc2ccccc2)CC1	i
Clc1cc(Br)ccc1OCCOCCN1CCOCC1	+
O=C(Nc1cccnc1)c1ccc(-c2ccc(Cl)cc2)o1	i
Clc1ccc(OCCN2CCOCC2)c(Br)c1	i
CC1CN(c2ccc([N+](=O)[O-])cc2Cl)CCN1S(=O)(=O)c1ccc(Cl)cc1 (configuration not stated)	i
NS(=O)(=O)c1ccc(CCNS(=O)(=O)c2ccc([N+](=O)[O-])cc2)cc1	i
SMILES	Algae TAG accum
CCOc1ccc(CN(C)C2CCN(C)CC2)cc1	i
COc1ccc(OC)c(NC(=O)c2ccco2)c1	i
COc1ccc(C2C(=C(O)c3ccccc3)C(=O)C(=O)N2C)cc1OC (configuration not stated)	i
O=C(NC1CCCCCCC1)C1CCCC1	i
CN(C)S(=O)(=O)c1ccc(C(=O)NC2CCCCCCC2)cc1	i
Oc1ccccc1CNCCC12CC3CC(CC(C3)C1)C2	+
Cc1ccc(OCCCCN2CCCC2)c(Br)c1	+
O=C(NCCSC1CCCCC1)c1ccc([N+](=O)[O-])cc1	i
O=C(COc1ccccc1)NCc1ccccn1	i
COc1ccc(N2CCN(C(=O)C3COc4ccccc4O3)CC2)cc1 (configuration not stated)	i
O=[N+]([O-])c1cccc(CN2CCCCCC2)c1	i
CCc1ccc(OCc2nc(-c3ccc([N+](=O)[O-])cc3)no2)cc1	i
Cc1ccc(OCC(O)CN2CCN(Cc3ccccc3)CC2)cc1C (configuration not stated)	i
CCC(Sc1nc2ccc([N+](=O)[O-])cc2s1)C(=O)Nc1ccc(C(C)=O)cc1 (configuration not stated)	i
O=C1C2C(C(=O)N1c1nccs1)C1C=CC2C12CC2 (configuration not stated)	i
Cc1ccc(OCCCn2ccnc2)c(Br)c1	+
COc1cc(C(=O)Nc2nc3c(s2)CCCC3)cc(OC)c1OC	+
Ic1ccc(OCCCn2ccnc2)cc1	i
Cc1cc(Cl)c(OCCOCCN2CCN(C)CC2)c(Br)c1	+
COc1ccc(NC(=O)c2c(-c3c(F)cccc3Cl)noc2C)c(OC)c1	i
Cc1cc(C)c(S(=O)(=O)N2CCC(C(=O)O)CC2)cc1[N+](=O)[O-]	i
CCOc1ccc(C(=O)Nc2c(C)cccc2CC)cc1Cl	i
CCN1CCC(N2CCN(c3ccccc3)CC2)CC1	i
COc1cc(NC(=O)c2ccc(Cl)c(Cl)c2)ccc1NC(=O)c1ccco1	i
CCC1CCCCN1C(=O)c1cccc([N+](=O)[O-])c1C (configuration not stated)	i
SMILES	Algae TAG accum
O=C(NCc1ccccn1)c1cc(-c2ccc3c(c2)OCO3)nc2ccccc12	i
c1ccc(CCN2CCN(Cc3ccccc3)CC2)cc1	i
C=CCOc1ccc(C(=O)NCc2ccccc2)cc1	i
C=CCc1cc(OC)ccc1OCCn1ccnc1	i
OC(COCCC12CC3CC(CC(C3)C1)C2)CN1CCOCC1 (configuration not stated)	i
O=C(O)C1CCCCC1C(=O)Nc1nc(-c2ccc(F)cc2)cs1 (configuration not stated)	i
COc1ccc(C(=O)CSc2nnc(-c3cccnc3)o2)cc1	i
CC(=O)N1CCN(C2CCC(C)CC2)CC1 (configuration not stated)	i
CCC(O)(CC)c1ccccc1O	i
Cc1ccc(NC(=O)CC(C)C)c(NC(=O)CC(C)C)c1	+
CCC(=O)c1ccc(N2CCN(CCC#N)CC2)c(F)c1	i
Cc1cc(Br)ccc1OCCCCN1CCN(C)CC1	+
COCC(C)NC1C2CC3CC(C2)CC1C3 (configuration not stated)	i
COc1cc(NC(=O)Cc2ccc(F)cc2)c(OC)cc1Cl	i
COc1ccccc1N1CCN(C2CCN(CC3CC4C=CC3C4)CC2)CC1 (configuration not stated)	+
